For seven compounds, outcome and AC50 results are on record in PubChem BioAssay (EPA / NIEHS).

The target of experiment [1] is Bile acid receptor (Homo sapiens) (UniProt Q96RI1). Briefly: ATG_IR1_CIS: Attagene CIS-FACTORIAL HepG2 Assay for human Nuclear Receptor Subfamily 1 Group H Member 4 (NR1H4), IR1 submotif (AID 2282946). As to conditions: IR1 reporter transcription, actives raise or lower the signal. Summed up:
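Cells (human HepG2) carry transiently transfected cis-promoter reporter transcription units. Compounds are incubated 24 h, total RNA is reverse-transcribed and amplified, and labelled fragments are resolved by capillary electrophoresis. Curves use DMSO as baseline.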

A short description of experiment [2]: ATG_GRE_CIS: Attagene CIS-FACTORIAL HepG2 Assay for human Glucocorticoid Response Elements (GRE) (AID 2282947). The following applies: HepG2 GRE cis-reporter, Attagene multiplex mRNA; actives raise or lower the signal. In short, it runs like this: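 Assay uses human hepatoma HepG2 cells transfected with cis-promoter reporter units, exposed 24 h. mRNA from reporters detected by RT-PCR plus capillary electrophoresis; DMSO serves as negative control and baseline.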

The nature of experiment [3]: ATG_M_32_CIS: Attagene CIS-FACTORIAL HepG2 Assay for M32 Transcription Factor (Internal Marker) (AID 2282949).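 Also: background control marker of the multiplexed CIS panel rather than a real target.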 The following applies: HepG2 Attagene cis-factorial M32 reporter, mRNA; actives raise or lower the signal. Summed up: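 Internal background marker read-out: RT-PCR/capillary electrophoresis fluorescence of reporter transcripts from transiently transfected HepG2 cells after 24 h chemical exposure. Activity fitted bidirectionally relative to DMSO negative control.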

Experiment [4] in a line: ATG_M_06_CIS: Attagene CIS-FACTORIAL HepG2 Assay for M06 Transcription Factor (Internal Marker) (AID 2282950). As to conditions: HepG2 Attagene CIS-FACTORIAL M06 internal marker reporter; actives raise or lower the signal. Summed up: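 Cells (HepG2, transiently carrying cis-driven reporter units) receive chemical for 24 h before RNA isolation. Reporter cDNA is PCR-amplified, FAM-labelled by primer extension, HpaI-digested and sized on a capillary analyser.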

Experiment [5] has as its target Hypoxia-inducible factor 1-alpha (Homo sapiens) (UniProt Q16665). The experiment is described as follows: ATG_HIF1a_CIS: Attagene CIS-FACTORIAL HepG2 Assay for human Hypoxia Inducible Factor 1 (HIF1A) (AID 2282951). As to conditions: HepG2 Attagene cis-factorial HIF1a reporter transcription; actives raise or lower the signal. In short, it runs like this:
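Measures endogenous transcription-factor activity through cis-regulated reporter mRNA in HepG2. Cells dosed 24 h; transcripts quantified by RT-PCR with 6-FAM-labelled products separated by capillary electrophoresis; DMSO serves as negative control.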

In experiment [6] the target is Hepatocyte nuclear factor 6 (Homo sapiens) (UniProt Q9UBC0). The experiment is described as follows: ATG_HNF6_CIS: Attagene CIS-FACTORIAL HepG2 Assay for human Hepatocyte Nuclear Factor 6 (HNF6) (AID 2282952). The following applies: HepG2 Attagene cis-factorial HNF6 reporter transcription; actives raise or lower the signal. In short, it runs like this:
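Transiently transfected HepG2 cells expressing cis-regulated reporter transcription units were exposed to chemical for 24 h in a 24-well format. Reporter transcript abundance was determined by fluorescence capillary electrophoresis.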

Experiment [7] addresses Heat shock factor protein 1 (Homo sapiens) (UniProt Q00613). Briefly: ATG_HSE_CIS: Attagene CIS-FACTORIAL HepG2 Assay for human Heat Shock Transcription Factor 1 (HSE) (AID 2282953). As to conditions: HepG2 HSE cis-reporter, Attagene RNA transcription; actives raise or lower the signal. Summed up: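 Liver-derived HepG2 cells carry transiently introduced multiple reporter units governed by cis promoters. Reporter RNA measured 24 h post-dose through reverse transcription, PCR amplification, fluorescent labelling and capillary electrophoresis, normalised to DMSO.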

A short description of experiment [8]: ATG_MRE_CIS: Attagene CIS-FACTORIAL HepG2 Assay for human Metal Responsive Element (MRE) (AID 2282954). The following applies: HepG2 MRE cis-reporter transcription, Attagene multiplex; actives raise or lower the signal. Summed up: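 After a 24 h chemical exposure, transiently transfected HepG2 cells yield RNA whose reporter sequences are amplified, FAM-labelled and sized by capillary electrophoresis. Curves are fitted bidirectionally relative to DMSO.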

The target in experiment [9] is Paired box protein Pax-6 (Homo sapiens) (UniProt P26367). Briefly: ATG_Pax6_CIS: Attagene CIS-FACTORIAL HepG2 Assay for human Paired Box 6 (PAX6) (AID 2282956). The following applies: HepG2 CIS-FACTORIAL PAX6 reporter transcription, RNA readout; actives raise or lower the signal. In short, it runs like this:
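After twenty-four hours of chemical exposure, transfected HepG2 cells are harvested for RNA. Cis-promoter reporter transcripts are amplified, fluorescently labelled and sized by capillary electrophoresis, with gain and loss of signal scored against DMSO.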

A short description of experiment [10]: ATG_PXRE_CIS: Attagene CIS-FACTORIAL HepG2 Assay for human Pregnane X Receptor Element (PXRE) (AID 2282957). The following applies: HepG2 Attagene CIS-FACTORIAL PXRE reporter, mRNA; actives raise or lower the signal. In short, it runs like this:
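Cis-element reporter mRNA in human hepatoma HepG2 cells is measured 24 h post-dosing by RT-PCR, primer-extension labeling and capillary electrophoresis; gain or loss of signal is fitted relative to DMSO.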

The nature of experiment [11]: ATG_PPRE_CIS: Attagene CIS-FACTORIAL HepG2 Assay for human Peroxisome Proliferator-activated Response Element (PPRE) (AID 2282958). As to conditions: HepG2 PPRE cis-element reporter, Attagene transcription factor profiling; actives raise or lower the signal. In short, it runs like this:
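Cells are first transfected transiently with the multiplexed reporter library, then dosed for 24 h. Total RNA is reverse-transcribed, amplified, fluorescently end-labeled and HpaI-cut before capillary electrophoresis; activity is fitted bidirectionally against DMSO controls.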

A short description of experiment [12]: ATG_RORE_CIS: Attagene CIS-FACTORIAL HepG2 Assay for human RAR-related Orphan Receptor Element (RORE) (AID 2282959). The following applies: HepG2 Attagene cis-factorial RORE reporter, mRNA; actives raise or lower the signal. Summed up: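 Cells were HepG2 carrying transfected cis-regulated reporter constructs, dosed for 24 hours. Total RNA was reverse-transcribed and reporter cDNA amplified, fluorescently labeled and sized by capillary electrophoresis. Activity was fitted bidirectionally relative to DMSO.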

A short description of experiment [13]: ATG_Sox_CIS: Attagene CIS-FACTORIAL HepG2 Assay for human SRY-box transcription factor (SOX) (AID 2282960). As to conditions: HepG2 Attagene cis-factorial SOX reporter, mRNA; actives raise or lower the signal. Summed up:
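Transient MRTU transfection of HepG2; 24 h compound incubation; TriZol RNA, oligo(dT) RT, PCR, 6-FAM primer extension, HpaI cut, CE. Bidirectional fit, DMSO = baseline.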

Experiment [14] concerns the target Transcription factor Sp1 (Homo sapiens) (UniProt P08047). Briefly: ATG_Sp1_CIS: Attagene CIS-FACTORIAL HepG2 Assay for human Specificity Protein 1 (Sp1) (AID 2282961). The following applies: HepG2 Sp1 cis-reporter transcription, actives raise or lower the signal. Summed up:
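Endogenous Sp1 activity was gauged in human liver HepG2 cells bearing transfected reporter units under a cis-regulating promoter. After 24 h dosing, reporter mRNA was quantified by RT-PCR with capillary electrophoresis, and activity fitted bidirectionally versus DMSO.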

Experiment [15] in a line: ATG_SREBP_CIS: Attagene CIS-FACTORIAL HepG2 Assay for human Sterol Regulatory Element Binding (SREBP) (AID 2282962). As to conditions: HepG2 Attagene cis-factorial SREBP reporter, mRNA; actives raise or lower the signal. In short, it runs like this: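 Twenty-four hours after chemical dosing of transfected HepG2 cultures, reporter RNA was converted to cDNA, amplified, end-labelled with 6-FAM and resolved by capillary electrophoresis. Responses were fitted relative to DMSO.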

Experiment [16] has as its target Signal transducer and activator of transcription 3 (Homo sapiens) (UniProt P40763). Briefly: ATG_STAT3_CIS: Attagene CIS-FACTORIAL HepG2 Assay for human Signal Transducer and Activator of Transcription 3 (STAT3) (AID 2282963). As to conditions: HepG2, Attagene cis-factorial STAT3 reporter transcription; actives raise or lower the signal. In short, it runs like this:
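After a 24 h compound incubation, total RNA from MRTU-transfected HepG2 cells was converted to cDNA and reporter sequences PCR-amplified, labelled and profiled by capillary electrophoresis. Gain and loss of signal were referenced to DMSO.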

Experiment [17] is described as follows: ATG_TA_CIS: Attagene CIS-FACTORIAL HepG2 Assay for human TA Basal Promoter (AID 2282964). As to conditions: HepG2 Attagene CIS-factorial TA basal promoter reporter; actives raise or lower the signal. Summed up: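 Background internal-marker endpoint from a 52-component HepG2 cis-reporter panel. Cells treated 24 h; reporter transcripts quantified via RT-PCR and CE fluorescence against DMSO baseline.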

The nature of experiment [18]: ATG_TCF_b_cat_CIS: Attagene CIS-FACTORIAL HepG2 Assay for human T-Cell-Factor with beta-catenin (TCF/b-cat) (AID 2282965). As to conditions: HepG2 TCF/beta-catenin cis-reporter transcription, actives raise or lower the signal. Summed up:
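Endogenous transcription factor activity is captured through cis-promoter reporter constructs transiently introduced into human HepG2 liver cells. Induced reporter mRNA is measured after 24 h and fitted bidirectionally relative to DMSO.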

The nature of experiment [19]: ATG_ISRE_CIS: Attagene CIS-FACTORIAL HepG2 Assay for human Interferon Regulatory Factor 1 (IRF1) binding to an Interferon-Stimulated Response Element (ISRE) (AID 2282948). As to conditions: HepG2 ISRE cis-reporter (Attagene), mRNA transcription readout; actives raise or lower the signal. Summed up:
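Quantitation relies on labelled RT-PCR fragments separated by capillary electrophoresis. Human HepG2 cells bearing cis-promoter reporter constructs were treated 24 h; DMSO served as baseline for bidirectional fitting.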

The nature of experiment [20]: ATG_PBREM_CIS: Attagene CIS-FACTORIAL HepG2 Assay for human Phenobarbital-responsive Enhancer Module (PBREM) (AID 2282955). As to conditions: HepG2 PBREM cis-reporter, Attagene multiplexed transcription; actives raise or lower the signal. Summed up:
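Fluorescence of labelled reporter cDNA fragments, resolved by capillary electrophoresis, gives mRNA induction in transfected HepG2 cells treated for 24 h; DMSO serves as negative control and baseline.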

The source made the active and inactive calls. The calls were made as follows: active = hit-call score of the fitted dose curve at least 0.9, where 1 is the maximum; inactive = score below 0.9.

Sequence of Signal transducer and activator of transcription 3 (Homo sapiens) (P40763 whole entry, looked up): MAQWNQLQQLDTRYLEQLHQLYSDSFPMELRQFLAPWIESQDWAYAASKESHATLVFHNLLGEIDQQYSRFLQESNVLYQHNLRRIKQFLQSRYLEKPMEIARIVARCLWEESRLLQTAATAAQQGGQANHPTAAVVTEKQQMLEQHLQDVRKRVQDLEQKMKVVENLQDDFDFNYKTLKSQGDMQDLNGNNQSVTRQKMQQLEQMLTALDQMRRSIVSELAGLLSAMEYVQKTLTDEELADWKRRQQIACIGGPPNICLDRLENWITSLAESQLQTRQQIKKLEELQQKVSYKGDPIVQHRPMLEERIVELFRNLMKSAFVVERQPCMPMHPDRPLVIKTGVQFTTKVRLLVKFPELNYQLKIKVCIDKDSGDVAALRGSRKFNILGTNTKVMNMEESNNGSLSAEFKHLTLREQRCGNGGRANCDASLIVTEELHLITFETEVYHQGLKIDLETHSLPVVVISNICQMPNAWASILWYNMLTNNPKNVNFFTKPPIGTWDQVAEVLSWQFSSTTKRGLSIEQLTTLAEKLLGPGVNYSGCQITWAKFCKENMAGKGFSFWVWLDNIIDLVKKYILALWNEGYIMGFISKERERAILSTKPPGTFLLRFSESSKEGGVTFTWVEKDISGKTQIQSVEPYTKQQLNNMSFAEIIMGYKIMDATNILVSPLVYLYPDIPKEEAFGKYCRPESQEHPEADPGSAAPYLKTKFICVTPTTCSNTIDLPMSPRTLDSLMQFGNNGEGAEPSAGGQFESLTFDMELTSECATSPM
Sequence of Paired box protein Pax-6 (Homo sapiens) (P26367 whole entry, looked up): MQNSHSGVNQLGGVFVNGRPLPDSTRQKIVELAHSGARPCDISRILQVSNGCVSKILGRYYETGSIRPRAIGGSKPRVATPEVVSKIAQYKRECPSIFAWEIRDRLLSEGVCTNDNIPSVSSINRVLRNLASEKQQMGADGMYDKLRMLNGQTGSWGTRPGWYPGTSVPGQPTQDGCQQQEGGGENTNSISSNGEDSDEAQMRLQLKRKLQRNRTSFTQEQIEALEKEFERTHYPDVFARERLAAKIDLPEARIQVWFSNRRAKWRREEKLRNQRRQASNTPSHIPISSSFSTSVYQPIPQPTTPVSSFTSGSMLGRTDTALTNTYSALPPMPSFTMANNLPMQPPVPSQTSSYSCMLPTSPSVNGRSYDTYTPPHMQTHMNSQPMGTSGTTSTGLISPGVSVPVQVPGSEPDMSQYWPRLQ
Sequence of Heat shock factor protein 1 (Homo sapiens) (Q00613 whole entry, looked up): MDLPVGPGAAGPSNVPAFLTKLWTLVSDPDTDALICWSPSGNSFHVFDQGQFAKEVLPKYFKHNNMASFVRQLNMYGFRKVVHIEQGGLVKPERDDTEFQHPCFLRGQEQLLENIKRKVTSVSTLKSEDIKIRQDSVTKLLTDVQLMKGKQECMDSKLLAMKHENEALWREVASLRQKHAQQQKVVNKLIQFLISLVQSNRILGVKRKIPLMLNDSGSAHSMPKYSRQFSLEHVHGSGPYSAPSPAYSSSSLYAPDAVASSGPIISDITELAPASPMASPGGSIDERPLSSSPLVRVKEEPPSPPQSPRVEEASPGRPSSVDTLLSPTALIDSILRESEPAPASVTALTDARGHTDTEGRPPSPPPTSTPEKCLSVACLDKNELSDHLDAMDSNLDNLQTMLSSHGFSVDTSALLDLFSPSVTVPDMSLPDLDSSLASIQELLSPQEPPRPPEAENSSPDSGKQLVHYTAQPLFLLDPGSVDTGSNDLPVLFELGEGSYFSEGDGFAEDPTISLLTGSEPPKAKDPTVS
Sequence of Hepatocyte nuclear factor 6 (Homo sapiens) (Q9UBC0 whole entry, looked up): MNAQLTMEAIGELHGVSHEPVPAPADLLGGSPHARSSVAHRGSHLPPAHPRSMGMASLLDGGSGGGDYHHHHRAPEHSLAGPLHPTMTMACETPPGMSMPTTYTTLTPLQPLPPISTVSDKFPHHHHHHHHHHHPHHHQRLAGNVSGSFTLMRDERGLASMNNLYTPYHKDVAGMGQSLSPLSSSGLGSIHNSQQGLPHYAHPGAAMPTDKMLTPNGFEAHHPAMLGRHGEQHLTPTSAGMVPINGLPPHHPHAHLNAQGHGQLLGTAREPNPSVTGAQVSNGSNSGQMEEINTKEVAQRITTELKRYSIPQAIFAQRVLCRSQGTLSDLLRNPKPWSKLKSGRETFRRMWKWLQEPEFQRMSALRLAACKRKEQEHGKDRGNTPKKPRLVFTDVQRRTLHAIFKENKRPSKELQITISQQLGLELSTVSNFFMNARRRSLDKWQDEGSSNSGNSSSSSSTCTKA
Sequence of Bile acid receptor (Homo sapiens) (Q96RI1 whole entry, looked up, the tested form may be a part): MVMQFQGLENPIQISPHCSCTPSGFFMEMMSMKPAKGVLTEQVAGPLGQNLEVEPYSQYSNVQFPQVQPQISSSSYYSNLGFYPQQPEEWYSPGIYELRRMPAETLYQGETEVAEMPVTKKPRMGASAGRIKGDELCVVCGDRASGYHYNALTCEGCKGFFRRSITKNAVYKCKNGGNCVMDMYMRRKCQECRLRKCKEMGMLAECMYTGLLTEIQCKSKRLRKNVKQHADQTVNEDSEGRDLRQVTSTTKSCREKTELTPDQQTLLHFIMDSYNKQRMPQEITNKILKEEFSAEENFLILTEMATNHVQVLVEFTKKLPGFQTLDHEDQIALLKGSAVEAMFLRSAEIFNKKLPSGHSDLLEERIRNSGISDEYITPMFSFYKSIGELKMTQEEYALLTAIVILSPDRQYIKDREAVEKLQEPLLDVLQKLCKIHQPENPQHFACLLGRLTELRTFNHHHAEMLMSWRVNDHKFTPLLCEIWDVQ
Sequence of Transcription factor Sp1 (Homo sapiens) (P08047 whole entry, looked up): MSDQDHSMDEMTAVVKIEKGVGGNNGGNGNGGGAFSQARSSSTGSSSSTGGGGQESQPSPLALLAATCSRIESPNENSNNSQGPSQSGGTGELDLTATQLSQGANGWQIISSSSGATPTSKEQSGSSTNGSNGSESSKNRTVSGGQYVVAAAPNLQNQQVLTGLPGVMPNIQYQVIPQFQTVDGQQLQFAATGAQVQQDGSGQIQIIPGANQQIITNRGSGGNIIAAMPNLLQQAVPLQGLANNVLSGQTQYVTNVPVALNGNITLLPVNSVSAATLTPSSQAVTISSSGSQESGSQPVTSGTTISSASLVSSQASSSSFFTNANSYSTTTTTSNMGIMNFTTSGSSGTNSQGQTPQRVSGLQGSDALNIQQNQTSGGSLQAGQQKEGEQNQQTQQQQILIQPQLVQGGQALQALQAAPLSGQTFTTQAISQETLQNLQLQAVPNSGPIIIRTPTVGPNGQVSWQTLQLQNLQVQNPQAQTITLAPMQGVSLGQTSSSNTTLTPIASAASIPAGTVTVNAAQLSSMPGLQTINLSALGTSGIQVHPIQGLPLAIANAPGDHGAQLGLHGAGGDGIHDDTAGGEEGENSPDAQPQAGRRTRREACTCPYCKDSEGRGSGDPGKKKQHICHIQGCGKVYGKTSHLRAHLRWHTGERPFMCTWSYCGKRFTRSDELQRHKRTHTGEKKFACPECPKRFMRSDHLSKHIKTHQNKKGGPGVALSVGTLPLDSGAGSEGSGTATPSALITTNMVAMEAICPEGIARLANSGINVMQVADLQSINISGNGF
Sequence of Hypoxia-inducible factor 1-alpha (Homo sapiens) (Q16665 whole entry, looked up): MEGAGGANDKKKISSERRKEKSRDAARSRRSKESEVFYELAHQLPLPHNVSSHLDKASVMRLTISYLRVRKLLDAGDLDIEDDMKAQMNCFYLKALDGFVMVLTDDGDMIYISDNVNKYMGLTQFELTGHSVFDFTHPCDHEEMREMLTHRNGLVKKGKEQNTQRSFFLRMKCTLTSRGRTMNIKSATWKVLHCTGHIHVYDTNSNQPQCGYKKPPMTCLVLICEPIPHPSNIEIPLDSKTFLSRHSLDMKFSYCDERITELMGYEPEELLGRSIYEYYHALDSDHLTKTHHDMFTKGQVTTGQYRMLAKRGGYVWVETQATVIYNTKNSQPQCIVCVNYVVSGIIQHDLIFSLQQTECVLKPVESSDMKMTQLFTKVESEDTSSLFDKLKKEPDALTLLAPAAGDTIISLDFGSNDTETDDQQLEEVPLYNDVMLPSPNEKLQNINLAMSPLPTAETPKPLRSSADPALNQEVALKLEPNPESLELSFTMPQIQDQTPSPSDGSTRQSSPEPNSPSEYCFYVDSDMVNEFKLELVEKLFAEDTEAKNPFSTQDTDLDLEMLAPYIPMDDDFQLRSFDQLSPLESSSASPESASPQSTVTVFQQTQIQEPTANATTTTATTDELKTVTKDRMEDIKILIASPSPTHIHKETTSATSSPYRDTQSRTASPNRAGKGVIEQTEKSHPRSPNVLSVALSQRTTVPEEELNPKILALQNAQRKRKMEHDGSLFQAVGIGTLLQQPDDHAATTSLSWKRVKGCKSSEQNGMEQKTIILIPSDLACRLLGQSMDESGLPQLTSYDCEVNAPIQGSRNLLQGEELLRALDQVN

Take `CCC(=O)/C=C/C1C(C)=CCCC1(C)C` (stereo not drawn): the compound was called inactive in experiment [1], in experiment [2], in [3], in experiment [4], in experiment [5] and in [6]. Also, the call in experiment [7], in experiment [8], in experiment [9], in experiment [12], in [13] and in experiment [14] was inactive. Besides, the outcome in experiment [15], in experiment [16], in experiment [17] and in experiment [18] was inactive. The values for the AC50 in [10] and in [11] were 4.76 µM (active) and 35 µM (active), respectively.
As to `CC(=O)[C@H]1CC[C@H]2[C@@H]3CC=C4C[C@@H](O)CC[C@]4(C)[C@H]3CC[C@]12C`, the call in [1], in experiment [3], in experiment [4], in experiment [5], in experiment [6] and in experiment [7] was inactive. In addition, the compound was classed as inactive in [8], in experiment [20], in experiment [9], in experiment [12], in [13] and in experiment [14]. Moreover, the outcome in experiment [15] and in [16] was inactive. Besides, the concentration at half-maximal activity (AC50) (usually the concentration giving half of the maximal activity seen) was 36 µM (active) in experiment [19], 3.37 µM (active) in experiment [10] and 52.8 µM (active) in experiment [18].
With `Cc1ccc2n[nH]nc2c1`, the call in experiment [1], in experiment [2], in [3], in experiment [4], in experiment [5] and in [6] was inactive. Besides, the outcome in experiment [7], in experiment [8], in [9], in experiment [10], in experiment [11] and in experiment [12] was inactive. In addition, the result in experiment [13], in experiment [14], in experiment [15], in experiment [16], in experiment [17] and in experiment [18] was inactive.
Take `CC(=O)Nc1ccccc1O`: the outcome in experiment [1], in experiment [19], in experiment [3], in [4], in experiment [5] and in experiment [6] was inactive. In addition, the result in experiment [7], in [8], in experiment [20], in experiment [9], in [10] and in experiment [12] was inactive. Moreover, the result in experiment [13], in experiment [14], in experiment [15], in experiment [17] and in experiment [18] was inactive.
Take `O=C(Nc1ccccc1)c1cc([N+](=O)[O-])ccc1Cl`: the outcome in experiment [1], in [2], in experiment [4], in experiment [6], in experiment [20] and in experiment [12] was inactive. Also, the compound was called inactive in experiment [14], in [15], in [16], in [17] and in experiment [18]. Besides, the AC50 is 24.1 µM (active) in experiment [5]; 154 µM (active) in experiment [7]; 18.5 µM (active) in experiment [8]; 32.8 µM (active) in experiment [9]; 2.97 µM (active) in experiment [10]; 40.5 µM (active) in [13].
For the compound `OCCN1CCNCC1`, the outcome in experiment [1], in experiment [2], in experiment [3], in [4], in [5] and in experiment [6] was inactive. Also, the compound was called inactive in experiment [7], in [8], in [20], in [9], in [10] and in experiment [11]. Besides, the compound was called inactive in experiment [13], in [14], in [15], in [16], in experiment [17] and in [18].
For `N#Cc1ccccc1`, the call in [1], in experiment [2], in [4], in experiment [5], in experiment [6] and in experiment [7] was inactive. For the same compound, the compound was called inactive in experiment [8], in experiment [20], in experiment [9], in [10], in [11] and in experiment [12]. Further, the compound was classed as inactive in [13], in experiment [14], in experiment [15], in [16], in [17] and in [18].
